Bioassay records: PubChem BioAssay, National Center for Advancing Translational Sciences (NCATS)
HCV inhibitor: inhibitors of hepatitis C virus infection | Potency, µM (titrated, usually from 41.8 µM), for inactives: at the highest dose activity change, negative = inhibition, most hits filed as inhibitors | Huh7.5.1 HCVcc-Cre infection, luciferase reporter, 44 h | hit rate 3.4% among 340,000 | AID 651820; further: potency means the concentration at half of the fitted maximal effect; on the % scale 0 is the no-effect control and ±100 the full control effect
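After 44 h co-culture of compound, cells and HCVcc-Cre (~0.5 moi), substrate is added for 15 min at room temperature and luciferase measured over 15 sec. Cells were seeded at 1,000/well and pre-cultured 4 h.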
Cycloheximide cs: counter-screen hit for Shiga toxin inhibitors, cycloheximide; cell reporter, cycloheximide protein synthesis inhibition counterscreen; max response, %; hit rate 12% among 300,000; AID 2314; in the data active means max response mostly above about 13%, no sharp cut-off; inactive means mostly below about 14%; further: read at 38.3 µM for the half of the compounds with a filed dose; 0% is about no effect
Shiga inhibitor: Shiga toxin inhibition; Vero cells, Shiga toxin protein synthesis inhibition reporter; hit rate 9.2% among 290,000; AID 2315; inhibition, % at 38.7 µM; in the data active means inhibition mostly above about 28%, no sharp cut-off; inactive means mostly below about 43%; further: 0% is about no effect
Pf growth 48h: inhibits P. falciparum growth in the first generation, 48 h; P. falciparum luciferase growth in erythrocytes, 48 h; Potency, µM (titrated, usually from 28.7 µM), inactives show top-dose activity change, negative = inhibition, actives largely listed as inhibitors; hit rate 5.9% among 310,000; AID 504832; further: potency means the concentration at half of the fitted maximal effect; on the % scale 0 is the no-effect control and ±100 the full control effect
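Luminescence readout; reporter = integrated firefly luciferase in P. falciparum. RBC culture at 2% hematocrit, 0.1% parasitemia final, 37 C/5% CO2; decreased signal taken as growth inhibition.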
HCMV antiviral: human cytomegalovirus inhibition | AID 1259415 | activity change, negative = inhibition, % at 57.5 µM | HFF cells, HCMV-luciferase reporter, 72 h; stronger effect = lower value | hit rate 4.5% among 410,000; in the data active means activity change below about -60%; inconclusive means no clear call, values can overlap the other calls; inactive means above about -39%; further: on the % scale 0 is the no-effect control and ±100 the full control effect
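Human foreskin fibroblasts infected with luciferase-reporter HCMV at MOI 1 PFU/cell, compounds at two doses. Luciferase measured 72 h post infection; normalized to buffer-only basal and Salinomycin (10uM) controls.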
Pf growth 96h: P. falciparum growth inhibition at 96 hours; P. falciparum luciferase reporter growth, 96 h; Potency, µM (titrated, usually from 28.7 µM), for inactives: at the top dose activity change, negative = inhibition, most hits filed as inhibitors; hit rate 6.9% among 320,000; AID 504834; further: potency means the concentration at half of the fitted maximal effect; on the % scale 0 is the no-effect control and ±100 the full control effect
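P. falciparum expressing integrated firefly luciferase grown in erythrocytes (2% hematocrit, 0.05% parasitemia final) with compounds for 96 hours at 37 C, 5% CO2. Growth inhibition read as loss of luminescence after adding luciferase detection reagent.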
The depositor's hits bear a star; i = inactive; ? = inconclusive; / = not tested or not shown; + = active, no number; [ ] = another dose, or the depositor's remark. Only some compounds are listed: those with a hit (about 21% of all), similar ones and a draw of the others. Unless noted, the call rests on the fitted dose curve; in most records, active means well fitted inhibition curve with a large enough effect; inconclusive means small, poorly fitted or top-dose-only effect, or another doubt; inactive means no such curve, though single readings can be large or run the other way.

SMILES | HCV inhibitor | Cycloheximide cs | Shiga inhibitor | Pf growth 48h | HCMV antiviral | Pf growth 96h
COc1ccc(S(=O)(=O)N(CC(=O)Nc2ccc(S(=O)(=O)N3CCOCC3)cc2)c2ccccc2)cc1 | 5.6µM* | -1 | -4 | ? | -85* | 22%
Cc1ccccc1CNC(=O)CN(c1cccc(C)c1C)S(C)(=O)=O | / | / | / | / | 9 | /
O=C(Nc1cc(F)cc(F)c1)c1ccc(NCCc2ccccc2)c([N+](=O)[O-])c1 | 2% | 5 | 12 | 13% | -8 | ?
O=C(O)Cn1cc(/C=C/[N+](=O)[O-])c2ccccc21 | 20% | -1 | -3 | 19% | 83 | ?
CCc1ccc(Nc2n[n+](-c3ccccc3)c(-c3ccc(C(=O)O)cc3)s2)cc1 | 3% | -1 | 17 | 28% | 11 | ?
CCCC(=O)N1CCN(c2nc(CC(C)C)c3c(c2C#N)CCC3)CC1 | ? | 7 | 17 | 2.6µM* | ? | 0%
CCCC(=O)C1C(=O)CC(CC(C)SCC)CC1=O (stereo unspecified) | 22% | -4 | -10 | / | 29 | -36%
Cc1cc(OCCN2CCCCC2)nc2ccccc12 | ? | 10 | 13 | / | -5 | -27%
CCCc1nn(C)c(C(=O)Nc2ccc(C(C)(C)C)cc2)c1Cl | -14% | -1 | 5 | -25% | -38 | ?
COc1ccc(Cl)cc1S(=O)(=O)N1CCCC(C(=O)NCCc2ccccc2)C1 (stereo unspecified) | -28% | 4 | 22 | 38% | -29 | 10µM*
CCNc1nc2c(c(=O)n(C)c(=O)n2C)n1Cc1ccc(Cl)cc1 | 3.5µM* | 1 | -6 | -7% | -66* | ?
Cc1ccc(C(=O)CSc2nnc(-c3snnc3C)n2C2CC2)cc1 | ? | 7 | 13 | ? | -24 | ?
COc1ccc(Cn2c(C(=O)O)c(CNC3CCCCCC3)c3ccc(OC)cc32)cc1 | / | / | / | / | -100* | /
O=C(Nc1nc2ccccc2s1)c1ccc(Cl)s1 | -26% | 32* | 86* | / | 42 | -56%
O=C(CSc1ccc(-c2ccc(F)cc2)nn1)NCc1ccco1 | 0% | -4 | 14 | -23% | 5 | ?
COc1ccc(C2CC(=O)c3c([nH]c(C(=O)OCCOc4ccccc4)c3C)C2)cc1OC (stereo unspecified) | / | / | / | / | -5 | /
Cc1ccccc1COC(=O)c1cc([N+](=O)[O-])ccc1N1CCOCC1 | 13µM* | -3 | -13 | -18% | 23 | ?
O=S(=O)(NCc1nnc2ccccn12)c1ccc(F)cc1 | -3% | / | / | 0% | -7 | -4%
Cc1c(C(=O)NCc2ccccn2)sc2nc(-c3ccc(F)cc3)cn12 | ? | 1 | 9 | ? | -16 | ?
COc1ccc(-c2ccc3[nH]c4c(c3c2)CCN2C(=O)[C@@H]([C@H](C)O)[C@@H](N(C)C(=O)Nc3ccc(F)cc3)C[C@@H]42)cc1 | / | / | / | / | -100* | /
COc1ccc(-c2c(C)nn3c(N4CCCCCC4)cc(C)nc23)cc1OC | 11µM* | -5 | -11 | 1%[0.00184 µM] | -61* | -18%
CC(C)(C)NC(=O)c1cccc(NC(=O)c2ccc3c(c2)C(=O)N(C(C)(C)C)C3=O)c1 | ? | 2 | 5 | 61% | 20 | 69%
CC[C@@]1(C(=O)OC)N[C@H](CN(C)C(=O)Nc2ccc(C(F)(F)F)cc2)[C@@H]2C(=O)N(Cc3ccccc3)C(=O)[C@@H]21 | 7% | / | / | / | -12 | /
C=CCC(CC=C)(CNC(=O)C(=O)Nc1cc(C)ccc1OC)c1ccc(OC)c(OC)c1 | / | / | / | / | 9 | /
O=C(Nc1ccc(N2CCOCC2)nc1)c1ccccc1Cl | 16% | 29* | 28 | 135% | 6 | 40%
SMILES | HCV inhibitor | Cycloheximide cs | Shiga inhibitor | Pf growth 48h | HCMV antiviral | Pf growth 96h
CCCn1cnc2sc(CC)cc2c1=O | 33% | 30* | 52* | 43% | 31 | 33%
COc1cc(/C=C2\CC/C(=C\c3cc(OC)c(O)c(OC)c3)C2=O)cc(OC)c1O | ? | 1 | -11 | ? | -98* | 6.6µM*
O=C(Nc1nc2ccccc2n1CCN1CCCC1)c1ccc(Cl)cc1 | ? | 16 | 78* | ? | 139 | ?
COc1ccc(CCNC(=O)c2cc(-c3ccc(C)cc3O)n[nH]2)cc1OC | ? | 5 | -4 | / | -9 | 7.4µM*
Cc1ccc(C(NC(=O)c2cccc(S(=O)(=O)N3CCN(C)CC3)c2)c2ccccc2)cc1 (stereo unspecified) | ? | / | / | 15µM* | -28 | ?
COc1cccc(CN2CCC(C(=O)Nc3ccc(Oc4cccnc4)cc3)CC2)c1 | ? | 2 | -11 | ? | -9 | 56%
NS(=O)(=O)c1ccc(CCNCc2cccnc2)cc1 | 12% | -2 | -11 | -1% | 3 | 10%
O=C(COc1ccccc1)NNc1nc2c(F)cccc2s1 | 10% | -3 | 18 | -14% | 3 | 39%
O=C(c1ccccc1)C1CCN(C(=O)c2c(F)cccc2F)CC1 | 8% | -5 | -3 | 7%[0.00184 µM] | / | 0%
O=C(CSc1ncnc2c1cnn2-c1ccccc1Cl)N1CCN(C(=O)c2ccco2)CC1 | -25% | -6 | -9 | -19% | 24 | 7.4µM*
CCCC(=O)NC1CCCc2c1cnn2-c1ccc(C)c(C)c1 (stereo unspecified) | -20% | 20* | 27 | 7% | -24 | 3.3µM*
CCOC(=O)CNC(=O)Cn1cnc2c(cnn2-c2ccc(C)cc2)c1=O | 12% | -2 | 3 | 7% | -25 | ?
Cc1noc(C)c1COc1cccc(C(=O)Nc2ccccc2)c1 | ? | / | / | ? | -32 | ?
CC(C)CCC[C@@H](C)[C@H]1CC[C@H]2[C@@H]3CC[C@@H]4C[C@H](O)CC[C@]4(C)[C@H]3CC[C@]12C | / | / | / | -4% | / | -17%
CCOC(=O)c1c(NC(C)=O)sc2c(O)c(CN3CCN(CC)CC3)ccc12 | -25% | -2 | -16 | 10µM* | -9 | -17%
CCN(CC)CCC(c1ccc(N(C)C)cc1)c1c(OC)cc(OC)c2c1OC(=O)CC2c1ccc(N(C)C)cc1 (stereo unspecified) | / | -3 | 27 | / | / | /
Cc1cc(C)c2c(N)c(C(=O)NC3CC3)sc2n1 | 6% | 13 | 15 | 38% | 3 | ?
COc1ccc(C(=O)NC(C(=O)NCCc2ccc3c(c2)OCCO3)C(C)C)cc1 (stereo unspecified) | -4% | 21* | 74* | -1% | 2 | -26%
Cc1ccc(C)c(CN2C(=O)c3ccccc3S(=O)(=O)c3ccc(C(=O)Nc4cc(F)ccc4F)cc32)c1 | / | / | / | / | 14 | /
CN(C)S(=O)(=O)c1cccc(-c2nnc(SCc3ccc4c(c3)OCCO4)o2)c1 | ? | 33* | 86 | 17µM* | 9 | ?
Cc1csc(NC(=O)c2cccnc2Cl)n1 | 25% | / | / | / | 216 | /
CCn1ccc2cc(S(=O)(=O)N3CCC(C(=O)NCCc4ccccc4)CC3)ccc21 | / | / | / | / | 9 | /
CCOC(=O)/C=C1\CN(C(C)c2ccccc2)S(=O)(=O)c2ccccc21 (stereo unspecified) | -4% | 1 | -10 | -3% | -17 | -26%
COc1cccc(C(=O)CN2CCC(NC(=O)NC3CCCCC3)CC2)c1 | -2% | -3 | 1 | 2% | 37 | 15µM*
Cc1ccc(Cl)cc1NC(=O)C1C2CCC(O2)C1C(=O)O (stereo unspecified) | 0% | -1 | -5 | -2% | 6 | 198%
Fc1ccc(NC(=S)Nc2ccc(Br)cc2)cc1 | ? | 33* | 5 | 20% | -79* | ?
